In a collection of fitness landscapes (doi:10.1126/science.1257360):
Whole data set: some 140,000 sequences, median “enrichment ratio after two sorts for PhoP signalling” near 0, cut for the highest 2% near 11. This excerpt belongs to a sample that is enriched for the highest values.

B1: PhoQ; a variant is named by its letters at X, in order, P23837 (parent)
chain: MKKLLRLFFPLSLRVRFLLATAAVVLVLSLAYGMVALIGYSVSFDKTTFRLLRGESNLFYTLAKWENNKLHVELPENIDKQSPTMTLIYDENGQLLWAQRDVPWLMKMIQPDWLKSNGFHEIEADVNDTSLLLSGDHSIQQQLQEVREDDDDAEMTHSVAVNVYPATSRMPKLTIVVVDTIPVELKSSYMVWSWFIYVLSANLLLVIPLLWVAAWWSLRPIEALAKEVRELEEHNRELLNPATTRELTSLVRNLNRLLKSERERYDKYRTTLTDLTHSLKTPLXXLQXXLRSLRSEKMSVSDAEPVMLEQISRISQQIGYYLHRASMRGGTLLSRELHPVAPLLDNLTSALNKVYQRKGVNISLDISPEISFVGEQNDFVEVMGNVLDNACKYCLEFVEISARQTDEHLYIVVEDDGPGIPLSKREVIFDRGQRVDTLRPGQGVGLAVAREITEQYEGKIVAGESMLGGARMEVIFGRQHSAPKDE

Variants of: B1
Assay: enrichment ratio after two sorts for PhoP signalling (ratio (wild type AVST 3.29)); higher = more functional
Settings: with PhoP (E. coli)

Variant | enrichment ratio
PAWD | ≤ 0.25
SEAL | 7.85
GSHA | ≤ 0.25
AKYV | ≤ 0.25
FLDC | ≤ 0.25
ANKM | ≤ 0.25
TAGV | 5.24
ICLI | 5.89
FVAK | ≤ 0.25
FELQ | 8.46
IHIG | ≤ 0.25
TQRH | ≤ 0.25
TQMT | 14.6
TQLT | 18.8
TQLA | 4.57
TQKH | ≤ 0.25
FQMT | ≤ 0.25
TQLK | 4.42
TQNH | 16.3
EQMT | ≤ 0.25
NNDT | ≤ 0.25

Variant | enrichment ratio
FCNF | ≤ 0.25
MPFQ | ≤ 0.25
RPVE | ≤ 0.25
VATR | ≤ 0.25
FKHE | ≤ 0.25
YRPV | ≤ 0.25
VMPF | ≤ 0.25
AQGT | 3.18
MVAL | 11.3
AKAL | 11.1
TSAL | 13
AQAL | 18.4
AHAL | ≤ 0.25
KSAL | ≤ 0.25
ASAL | 11.7
FSAL | 0.667
GVAL | 1.02
NVAL | ≤ 0.25
VRAL | ≤ 0.25
GNDN | 0.537
LWNG | ≤ 0.25

Variant | enrichment ratio
QKPR | ≤ 0.25
NSMN | ≤ 0.25
RATG | ≤ 0.25
KCAL | ≤ 0.25
KMAL | ≤ 0.25
TMAL | 14
NMAL | ≤ 0.25
FCAL | ≤ 0.25
MFAL | ≤ 0.25
AMAL | 11.3
DMAL | ≤ 0.25
MKAL | 4.45
MMAL | 13.5
MCAL | 13.5
VLAL | 0.925
HHKF | ≤ 0.25
ICEL | ≤ 0.25
LEWF | ≤ 0.25
GLPR | ≤ 0.25
TEEC | 12.4
QESC | 5.96

Variant | enrichment ratio
HPEC | ≤ 0.25
TESC | 13.3
TEHC | 22.1
YYHC | ≤ 0.25
LWEC | ≤ 0.25
KSYC | ≤ 0.25
TEYC | 12.6
YTYC | ≤ 0.25
NESC | ≤ 0.25
NEHC | ≤ 0.25
YRVI | ≤ 0.25
ETQT | ≤ 0.25
GDCV | 1.12
HWFI | ≤ 0.25
VAGY | 1.53
NQGE | ≤ 0.25
YYNI | ≤ 0.25
MCMI | 4.33
IAKS | ≤ 0.25
NMWR | ≤ 0.25
KAQY | ≤ 0.25
